# High-throughput results: PubChem, National Center for Advancing Translational Sciences (NCATS)
# HPGD block: qHTS Assay for Inhibitors of HPGD (15-Hydroxyprostaglandin Dehydrogenase) | 15-hydroxyprostaglandin dehydrogenase [NAD(+)] (Homo sapiens), P15428 | purified HPGD, NADH fluorescence kinetic, PGE2 substrate | Potency, µM, without a hit: top-dose activity change, negative = inhibition, hits mostly inhibitors | 4.3% of 150,000 active | AID 894, 2007; also: potency is read from the fitted curve at half-maximal effect
#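 NADH formation kinetics: reaction with 30 uM PGE2 and 1 mM NAD+ (final), 20 nM enzyme, Tris-HCl pH 8 with Tween 20, after 15 min compound preincubation at room temperature. Fluorescence change, last versus first of five reads.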
# Lamin A splicing: qHTS Assay for Modulators of Lamin A Splicing; HeLa LMNA splicing GFP/RFP minigene ratio, 48 h; 0.01% of 200,000 active; Potency, µM (top dose mostly 46.1 µM), for inactives: at the highest dose ratio change, negative = inhibition, usual class: inhibitors; active = well fitted inhibition curve with a large enough effect in the signal ratio, with a control signal flat, not every such curve was filed as active; inconclusive = small, poorly fitted or top-dose-only effect, or effect the other way, or a change in a side signal; the % refers to the signal ratio; also: potency is read from the fitted curve at half-maximal effect
#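 S3 HeLa stable clones carrying a lamin A-EGFP splicing minigene plus DsRed2 were seeded at 600 cells/well in Opti-MEM with 2% FBS, pin-dosed and incubated 48 h at 37°C. Acumen cytometry (488 nm) gave the GFP/RFP total-intensity ratio.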
# PNC assembly inh: High Content Assay for Compounds that inhibit the Assembly of the Perinucleolar Compartment. activity change (PNC), negative = inhibition, % at 10 µM. PC3M PTB-GFP, PNC prevalence imaging, 16 h; hits give low values. 3.1% of 140,000 active;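 active = readout at or below -70, meaning at least 70% loss of cells showing the perinucleolar compartment, a nuclear body marking cancer cells; inconclusive = readout between -30 and a set limit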;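 also: plate controls were DMSO wells for no effect and camptothecin positive control wells for full effect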
#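 PC3M cells stably expressing PTB-GFP, 750–1000 cells/well, treated 16 h at 37 °C with compound (23 nl of library stock), in duplicate. After paraformaldehyde fixation and Hoechst stain, imaged at 20x; PNC prevalence scored by image analysis.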
# ALDH1A1 block: qHTS Assay for Inhibitors of Aldehyde Dehydrogenase 1 (ALDH1A1). Aldehyde dehydrogenase 1A1 (Homo sapiens), P00352. Purified ALDH1A1, NADH fluorescence, propionaldehyde substrate. Potency, µM (highest dose often 75.3 µM), for inactives: top-dose activity, negative = inhibition, hits mostly inhibitors. 7.3% of 220,000 active. AID 1030, 2008;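 also: potency is read from the fitted curve at half-maximal effect; plate controls were no enzyme wells and a reference inhibitor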
# 12-hLO inh: qHTS Assay for Inhibitors of 12-hLO (12-human lipoxygenase); Polyunsaturated fatty acid lipoxygenase ALOX12 (Homo sapiens), P18054; purified 12-hLO, xylenol orange hydroperoxide absorbance; Potency, µM (titrated, usually from 57.1 µM), inactives show at the top dose activity change, negative = inhibition, hits mostly inhibitors; 0.12% of 150,000 active; AID 1452, 2008; active = well fitted inhibition curve with a large enough effect; inconclusive = small, poorly fitted or top-dose-only effect; also: potency is read from the fitted curve at half-maximal effect; nearly all actives have a fitted effect of over 55% in size
# Target sequence (P18054 whole entry, looked up): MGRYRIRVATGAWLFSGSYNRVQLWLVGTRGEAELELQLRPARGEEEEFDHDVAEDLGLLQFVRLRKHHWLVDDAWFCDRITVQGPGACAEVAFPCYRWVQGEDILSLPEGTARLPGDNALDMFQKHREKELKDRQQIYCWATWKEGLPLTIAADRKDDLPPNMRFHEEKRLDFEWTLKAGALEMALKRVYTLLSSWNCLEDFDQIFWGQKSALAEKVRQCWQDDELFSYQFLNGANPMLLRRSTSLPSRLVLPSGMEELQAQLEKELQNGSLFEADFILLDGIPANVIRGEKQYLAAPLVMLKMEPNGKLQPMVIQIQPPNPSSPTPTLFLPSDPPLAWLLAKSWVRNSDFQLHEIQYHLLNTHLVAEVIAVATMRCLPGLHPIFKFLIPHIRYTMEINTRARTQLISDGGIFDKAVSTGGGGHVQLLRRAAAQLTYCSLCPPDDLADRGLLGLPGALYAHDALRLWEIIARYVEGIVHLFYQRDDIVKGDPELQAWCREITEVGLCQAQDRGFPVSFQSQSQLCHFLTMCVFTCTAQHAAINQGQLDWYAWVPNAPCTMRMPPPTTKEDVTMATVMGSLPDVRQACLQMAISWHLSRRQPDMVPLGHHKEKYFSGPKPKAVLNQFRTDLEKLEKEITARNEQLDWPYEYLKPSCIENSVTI
#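 150 nM 12hLO, 25 mM Hepes pH 7.0 + 0.01% Triton X-100; cpd preinc 15 min RT; 40 uM arachidonic acid, 30 min RT; Fe-XO 30 min; A573/A405 ratio as read-out.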
# * = called active by the depositor; ? = inconclusive; . = not tested or not shown; [ ] = dose if it differs, or a comment. This is a sample that favours compounds with a hit; in the whole collection about 10% have one here. Unless noted, calls follow the shape of the dose curve; as a rule, active = well fitted inhibition curve with a large enough effect (not every such curve was filed as active); inconclusive = small, poorly fitted or top-dose-only effect, or another doubt; inactive = no such curve, though single readings can be large or run the other way. Unless noted, % is scaled to controls: 0 for no effect and ±100 for the full control effect.
SMILES,HPGD block,Lamin A splicing,PNC assembly inh,ALDH1A1 block,12-hLO inh
O=S(=O)(CC12C3C4C5C1C2C(Br)(C43)C51OCCO1)c1ccccc1 (configuration not stated),-6.1%,.,5.5,11.2µM*,-3.9%
O=C(CSc1nnnn1C1CCCC1)N1CCCc2ccccc21,-13.5%,4.9%,?,10µM*,0.7%
Cc1cc(=O)[nH]c2nnc(SCCC(C)C)n12,.,4.7%[46 µM],.,.,.
COc1ccc(Nc2nc3ccc(Cl)cc3nc2-n2nc(C)cc2C)cc1,.,13.6%[46 µM],.,.,.
Cc1ccc(-c2cc(C(=O)N/N=C/c3cccnc3)n[nH]2)o1,0.0%,-4.5%,-106.2*,-6.3%,2.2%
COc1ccc(S(=O)(=O)NCCSC(C)(C)C)cc1Cl,-2.4%,?,-24.6,?,-7.2%
COc1cccc(NS(=O)(=O)c2ccc3c(c2)C2C=CCC2C(c2ccc(C(=O)O)cc2)N3)c1 (configuration not stated),-28.2%,3.2%,23.3,20µM*,-21.0%
CCNc1nc(OC)nc(Oc2ccc(=O)n(-c3ccccc3)n2)n1,-11.1%,14.2%,-93.8*,-4.9%,0.4%
Cc1ccc(CNC(=O)Nc2cn(CC(C)C)c(=O)c3ccccc23)cc1,.,6.4%[46 µM],.,.,.
O=C(O)CCC/C=C\C[C@@H]1C(/C=C/[C@@H](O)COc2cccc(C(F)(F)F)c2)[C@@H](O)C[C@@H]1O (some centres not stated),.,.,.,2.5%,.
COc1ccc(NC(=S)NC(=O)/C=C/c2ccco2)cc1,.,?,.,7.08µM*,.
COc1ccccc1-c1cc(C(=O)N/N=C/C=C/c2ccccc2[N+](=O)[O-])c2ccccc2n1,-2.1%,-21.8%,-0.1,-5.4%,0.2%
O=C1c2ccccc2NC(c2ccc(Cl)cc2Cl)N1O (configuration not stated),-11.6%,?,27.7,2.2%,?
CCCCSc1nnc([C@@H]2CCCN2C(=O)OC(C)(C)C)o1,.,-5.1%,-13.4,?,7.4%
CCOC(=O)c1cc(-c2ccccc2)n(-c2cccc(C(=O)Nc3cccc(F)c3)c2)c1C,.,0.5%[46 µM],.,.,.
CCc1nnc(NC(=O)CSc2nnnn2-c2cccc(C(=O)OC)c2)s1,14.1µM*,-1.0%,11.9,?,1.4%
COC(=O)c1cc(C(=O)c2ccc(Cl)cc2)n2c(=O)/c(=C\N(C)C)sc12,.,-18.9%[9.22 µM],.,0.251µM*,.
COC(=O)c1ccc(/C=C(\C#N)C(=O)NC(C)c2ccccc2)cc1 (configuration not stated),-18.0%,?,-99.9*,?,-4.5%
C=C(C)C(=O)Nc1nnc(-c2ccccc2C)s1,.,.,.,7.94µM*,.
CC(C)[C@@H](CC(=O)N[C@@H]1CCNC[C@H]1C(=O)N[C@H](CC(=O)N[C@@H](CCC(=O)O)CC(=O)O)Cc1c[nH]c2ccccc12)NC(=O)C[C@H](Cc1c[nH]c2ccccc12)NC(=O)[C@@H]1CNCC[C@H]1N,-4.1%,.,.,?,-0.1%
Cc1nc2c(C(=O)NCc3ccccc3Cl)cnn2c(C)c1Cc1c(F)cccc1Cl,.,2.7%[46 µM],.,.,.
COCCN(C(=O)CNC(=O)c1cccs1)C(C(=O)NC1CCCCC1)c1ccco1 (configuration not stated),-10.6%,?,20.6,-9.7%,-4.2%
CCC1(C(=O)OC)NC(c2ccco2)C2C(=O)N(c3ccc(F)cc3)C(=O)C21 (configuration not stated),.,-2.9%[46 µM],.,17.8µM*,.
CC1(C)CC(=O)C2=C(C1)OC(N)=C(C#N)C2c1ccccc1 (configuration not stated),-17.4%,14.1%,31.2,14.1µM*,-2.0%
O=C(NCCN1CCOCC1)c1ccc(N2CCCC2)c([N+](=O)[O-])c1,.,?,.,15.8µM*,.
SMILES,HPGD block,Lamin A splicing,PNC assembly inh,ALDH1A1 block,12-hLO inh
Cc1cc(C(=O)CSc2nnc(C3COc4ccccc4O3)n2C)c(C)n1-c1ccc(F)cc1 (configuration not stated),28.2µM*,?,11.9,?,-16.6%
CN(Cc1ccccc1)c1nc(-c2ccc([N+](=O)[O-])cc2)nc2ccccc12,-13.7%,-6.1%,-98.2*,-7.4%,2.4%
CCCCNC(=S)NC(=O)c1ccc(Cl)cc1Cl,-16.7%,20.5%,?,25.1µM*,?
NC1=NC(=O)/C(=C/c2cn(CCC(=O)O)nc2-c2ccc(F)cc2)S1,25.1µM*,-10.3%,18.2,-15.2%,-0.7%
C/C(=N\O)C(=O)C(CN1CCCCC1)CN1CCCCC1,?,5.0%,?,1.58µM*,-3.0%
O=C(Cn1cnc2onc(-c3ccc(F)cc3)c2c1=O)N1CCN(c2ccccc2F)CC1,.,-14.6%[46 µM],.,.,.
O=C(Nc1ccccc1C(=O)NCc1ccco1)c1ccco1,-16.4%,7.0%,24.8,?,2.3%
CCN(CC)C(=O)C1CCCN(Cc2ccc3c(c2)OCO3)C1 (configuration not stated),-8.8%,4.4%,-8.0,-11.0%,-0.6%
NC(=S)NNC(=O)Nc1ccc(Cl)c(Cl)c1,-19.8%,-0.8%,26.5,28.2µM*,-7.7%
CC1CCN(S(=O)(=O)c2ccc(NC(=O)Cn3nnc(-c4ccccc4)n3)cc2)CC1,-2.8%,20.4%,-100.0*,4.5%,-5.1%
Cc1ccc(C)c(Cn2c(=O)n(-c3ccc(CC(=O)NCc4ccco4)cc3)c(=O)c3sccc32)c1,-7.6%,-0.2%,-9.4,11.3%,2.4%
COc1ccc(-c2nc3cnc(N(C)C)nc3n(Cc3ccc(F)cc3)c2=O)cc1,.,6.4%,.,?,.
O=C(c1scc2c1CCCC2)N1CCCCC1,8.91µM*,-4.7%,?,-7.9%,-1.6%
N#CCCCSC1=C(C#N)C(c2ccccc2Cl)CC(=O)N1 (configuration not stated),-13.0%,4.3%,21.5,?,-2.2%
Oc1cc2c(cc1O)[C@@H]1c3ccc(O)c(O)c3OC[C@]1(O)C2,11.2µM*,.,.,-1.6%,.
O=C1CCN(S(=O)(=O)c2ccccc2)C2CCCCC12 (configuration not stated),-7.8%,-8.2%,-86.5*,?,-0.1%
Fc1ccccc1-c1nc(-c2ccccc2)no1,-20.4%,-10.6%,-100.0*,0.6%,-1.3%
O=[N+]([O-])c1cc(Br)c(O)c(/C=N/Nc2nnnn2-c2cccc3ccccc23)c1,?,6.5%,-7.0,17.8µM*,?
O=C(O)/C=C/C(=O)Nc1ccc(NC(=O)c2ccccc2)c(Cl)c1,.,.,.,2.24µM*,.
O=C(c1cc(C(F)(F)F)cc(C(F)(F)F)c1)N1CCC2(CCCN(c3ccccc3)C2)CC1,-21.7%,.,.,9.1%,-7.2%
N#Cc1ccccc1NC(=O)CSC1=Nc2ccccc2C2CC=NN12 (configuration not stated),.,.,.,-10.8%,.
COc1ccccc1-n1nnnc1SCC(=O)Nc1ccccn1,-15.3%,9.5%,18.7,0.631µM*,2.2%
O=C1C[C@@H]2CCN3C(=O)CCC[C@@H]([C@H]23)[C@@H]1Cc1ccccc1,-1.4%,.,.,15.8µM*,-0.1%[0.00818 µM]
N[C@H](C(=O)O)[C@H](OCc1ccccc1)C(=O)O,-4.0%,.,.,-1.9%,-2.8%
Cc1c(/C=N/NC(=O)C(NC(=O)c2ccc3c(c2)OCO3)C(C)C)c2ccccc2n1C (configuration not stated),-7.6%,?,-26.3,-9.9%,-2.9%
